In article PMC4552634, “A New Set of Chemical Starting Points with Plasmodium falciparum Transmission-Blocking Potential for Antimalarial Drug Discovery” (PLoS ONE, 2015):
Screen size: about 13,000 compounds; about 3,200 (25%) showed an effect of 50% or more. Some of the results follow. Peptide text beside a SMILES is read from it. * marks the point of attachment. Boc = CC(C)(C)OC(=O)*

Tested on: P. falciparum stage V gametocytes
Parameters: BacTiter-Glo ATP luminescence viability of purified stage V gametocytes in 384-well plates, per cent inhibition versus DMSO
Settings: 48 h, 5 µM; inhibitor

| Structure (SMILES) | % Inhibition [%] |
| --- | --- |
| CCCCCCCc1c(C)[nH]c2ccc(F)cc2c1=O [TCMDC-137269] | 73.68 |
| CCN1CCN(CCCNc2c3ccccc3nc3ccccc23)CC1 [TCMDC-137546] | 84.24 |
| CCCC(C)NC(=O)[C@H](CC1CCCCC1)NC(=O)c1ccc(O)c(-c2cccc(C(F)(F)F)c2)c1 (stereo partly drawn) [TCMDC-140808] | 13.25 |
| CCN(c1ccccc1)S(=O)(=O)c1ccc(NC(=O)c2cc(-c3cc(C)ccc3O)n[nH]2)cc1 [TCMDC-124308] | 51.8 |
| Fc1cccc(Nc2nc(NCc3ccc(Cl)c(Cl)c3)nc(Nc3cccc(F)c3)n2)c1 [TCMDC-135139] | 55.91 |
| COc1ccc(CNCc2ccsc2)cc1-c1ccc(OC)c(S(=O)(=O)NCCN2CCCC2)c1 [TCMDC-132296] | 104.6 |
| O=C(Nc1cccc(-c2ccc(-c3nc4ccccc4[nH]3)cc2)c1)c1ccncc1 [TCMDC-136962] | -14.71 |
| COc1ccc(C#Cc2ccc(-c3c(C)[nH]c(C)c(Cl)c3=O)cc2)cc1 [TCMDC-135655] | 67.24 |
| Cl.Oc1ccc(Nc2nc(NCC3CCCO3)c3ccccc3n2)cc1 (centres unmarked) [TCMDC-123730] | 79.07 |
| CC(C)Cn1cc(C2CCN(CCN3CCC(CNC(=O)c4ccc(-c5ccc(C(F)(F)F)cc5)cc4)CC3)CC2)c2ccccc21 [TCMDC-138852] | 92.78 |
| CC(C)COc1ccc(Cl)cc1Cc1ccc(-c2nc3c(F)c(F)ccc3[nH]2)o1 [TCMDC-136562] | 72.75 |
| O=C(Nc1cccc(CN2CCCN(Cc3ccccc3)CC2)c1)c1ccc(-c2ccccc2)cc1 [TCMDC-134589] | -25.71 |
| CC(=O)Nc1ccc(OCCCCN(Cc2ccccc2C(F)(F)F)c2ccc(C#N)c(C(F)(F)F)c2)cc1 [TCMDC-132800] | 12.39 |
| CC(Nc1ccc2c(c1)OCCO2)C(=O)Nc1cc(C(F)(F)F)ccc1N1CCOCC1 (centres unmarked) [TCMDC-124859] | -69.42 |
| COc1ccc(Nc2nc(C)cc(NCc3ccc(-c4c(C)noc4C)cc3)n2)cc1 [TCMDC-134024] | -1.002 |
| CNCCNCc1ccc(-c2ccc(-c3nc4ccc(F)cc4[nH]3)s2)cc1 [TCMDC-132829] | 87.07 |
| Cc1ccc(NC(=O)c2ccc(-c3cc4cc(Cl)c(Cl)cc4[nH]3)cc2)cc1OCCN1CCCC1 [TCMDC-141289] | 43.64 |
| COC(=O)c1ccc(-c2ccc(-c3cccnc3)cc2C)cc1 [TCMDC-139074] | 95.09 |
| Cc1ccc(NC(=O)Nc2ccc(Br)cc2)cc1OCCN(C)C [TCMDC-140087] | -42.58 |
| Cc1ccc(CON2C(N)=NC(N)=NC23CCCCC3)c2ccccc12 [TCMDC-131589] | 35.49 |
| CC1(C)N=C(N)N=C(N)N1OCc1cccc(Cl)c1Cl [TCMDC-131612] | 37.87 |
| O=C(Nc1ccc(-c2cccc(-c3nc4ccccc4[nH]3)c2)cc1)Nc1ccc(Cl)c(Cl)c1 [TCMDC-133284] | -10.68 |
| O=C(Nc1cccc(C(F)(F)F)c1)c1cccc(S(=O)(=O)NC2CCCN(CC3CCCCC3)C2)c1 (centres unmarked) [TCMDC-132769] | -38.48 |

| Structure (SMILES) | % Inhibition [%] |
| --- | --- |
| C/C=C1/CN2CC[C@H]1C[C@H]2[C@H](O)c1ccnc2ccc(O)cc12 [TCMDC-138167] | 19.07 |
| COC(=O)CC[C@H](NC(=O)[C@H](C)NC(=O)OC(C)(C)C)C(=O)OC [TCMDC-131388] (Boc-Ala-Glu(OMe)-OMe) | -20.52 |
| OC(c1cccc(OCc2ccccc2)c1)C1CN(CCc2ccccc2)CCC1(O)c1ccccc1 (centres unmarked) [TCMDC-131997] | 1.971 |
| CC(=O)Nc1ccc(OCCN(Cc2ccccc2C(F)(F)F)c2ccc(C#N)c(C(F)(F)F)c2)c(Cl)c1 [TCMDC-132790] | 76.06 |
| O=C(NCCCCN1CCC(c2ccc3c(c2OCC(O)c2ccc(Cl)cc2)CCCC3)CC1)c1ccc(-c2ccc(C(F)(F)F)cc2)cc1 (centres unmarked) [TCMDC-138749] | 115 |
| CCN(CC)C(=O)C(=O)c1c[nH]c2ccc(Cl)cc12 [TCMDC-131976] | 21.68 |
| NC(=O)c1c(Cl)nc2ccccc2c1Cl [TCMDC-131373] | -0.4742 |
| Oc1ccc2c(CNCCc3ccccc3)c(O)ccc2c1CNCCc1ccccc1 [TCMDC-137582] | -11.34 |
| Cn1cc(-c2ccccc2C(=O)O)c(=O)c2cc(Cl)ccc21 [TCMDC-123861] | 6.577 |
| Cc1noc(C)c1-c1cccc(CNCc2ccc(-c3ccc(-c4nc5cccc(C)c5[nH]4)cc3)cc2)c1.O=C(O)C(F)(F)F [TCMDC-133061] | -10.97 |
| O=C(/C=C/c1ccc(-c2nc3cc(F)c(F)cc3[nH]2)cc1)NCc1ccc(Cl)c(Cl)c1 [TCMDC-140462] | 80.74 |
| O=C(NCC1CCN(Cc2cccc(C(F)(F)F)c2)C1)c1cc(-c2cccc(F)c2)cs1 (stereo not drawn) [TCMDC-134484] | 54.37 |
| CC(C)(CC1CCCCC1)NC(=O)[C@H](CC1CCCCC1)Nc1ccc(C#N)c2ccccc12 [TCMDC-136632] | -68.15 |
| O=C(c1ccc(-c2ccc(-c3nc4cc(C(F)(F)F)ccc4[nH]3)s2)cc1)N1CCCCC1CN1CCC(O)C1 (centres unmarked) [TCMDC-132342] | -28.43 |
| CCCCCC(C)C(C)c1cc(O)c2c(c1)OC(C)(C)CC2(O)c1ccccn1 (stereo not drawn) [TCMDC-131713] | -6.865 |
| COc1ccc2nccc([C@@H](O)CN3CCC(NCCOc4cccc(C(F)(F)F)c4Cl)CC3)c2c1 [TCMDC-140661] | 20.87 |
| COc1cc(C2C(Oc3ccccc3)C(=O)N2Cc2ccc(F)cc2)cc(OC)c1OC (stereo not drawn) [TCMDC-125396] | 72.32 |
| CCCN(CCC)C(=S)N=Nc1c(O)[nH]c2ccccc12 [TCMDC-138078] | -20.57 |
| CCOC(=O)c1c(NC(=O)c2ccccc2)sc2c(O)c(CN(CC)CC)ccc12 [TCMDC-124066] | -13.75 |
| Oc1ccc2c(c1NCC1CCCCC1)CCCC2 [TCMDC-138157] | -18.15 |
| COc1ccc(N2CCN(CCCCNC(=O)c3ccc(NC(=O)c4ccc(Cl)cc4)cc3)CC2)c(C)c1 [TCMDC-138431] | -16.53 |
| O=C(Nc1cccc(F)c1)c1ccc(C(=O)NC2CCN(CC3CCCCC3)C2)cc1 (centres unmarked) [TCMDC-136741] | 0.01446 |
| CCC(C)Oc1ccc2nc(N)nc(N)c2c1Cl (stereo not drawn) [TCMDC-137760] | 3.28 |

| Structure (SMILES) | % Inhibition [%] |
| --- | --- |
| COc1ccc(-c2cnc(N)c(-c3ccc(O)c(OC)c3)c2)cn1 [TCMDC-133350] | 11.39 |
| Cc1ccnc(Nc2nc(-c3ccccn3)cs2)c1 [TCMDC-125769] | 115.7 |
| CC(C)(CNC(=O)C1CCN(CCOCc2ccccc2)CC1)c1nc(-c2ccc(Cl)c(O)c2)c(-c2ccncc2)[nH]1 [TCMDC-141122] | -51.1 |
| O=[N+]([O-])c1cccc(-c2nc(-c3ccc(Br)cc3)[nH]c2-c2ccc(Br)cc2)c1 [TCMDC-124605] | -41.82 |
| COc1ccc2ccccc2c1CNCCCCCCNCc1c(OC)ccc2ccccc12 [TCMDC-137915] | 112.9 |
| O=C(/C=C/c1ccc(Cl)c(Cl)c1)NC1CCC(CN2CCC(Cc3c[nH]c4ccccc34)CC2)CC1 (stereo not drawn) [TCMDC-140141] | 5.841 |
| CCc1c(C)nc(-n2nc(C)cc2NC(=O)c2cccc3ccccc23)[nH]c1=O [TCMDC-124936] | 19.12 |
| O=C(O)C(F)(F)F.O=C(O)Cc1ccc(-c2c[nH]c3ncc(-c4cccc5ncccc45)cc23)cc1 [TCMDC-136372] | 46.28 |
| Cc1cccc(-c2nn(-c3ccccc3)c3[nH]c(=O)c(CNC4CCCC4)cc23)c1 [TCMDC-136663] | 9.349 |
| Nc1c2c(nc3ccc(NC(=O)CCCCCc4ccccc4)cc13)CCCC2 [TCMDC-139060] | -0.3465 |
| O=C(NCCCCN1CCC(c2ccc(C(F)(F)F)cc2C(F)(F)F)CC1)c1ccc(NC(=O)c2ccc(Cl)cc2)cc1 [TCMDC-138343] | -51.81 |
| Cc1cc(Br)c(OCCCON2C(N)=NC(N)=NC2(C)C)c(Br)c1 [TCMDC-131365] | 37.66 |
| CCOC(=O)c1ccc(NC(=O)Nc2cccc(-c3ccc(-c4nc5cccc(C)c5[nH]4)s3)c2)cc1 [TCMDC-133258] | -27.38 |
| CCCCCN1CCCC(NS(=O)(=O)c2ccc(C(=O)Nc3cccc(C(F)(F)F)c3)cc2)C1 (centres unmarked) [TCMDC-132774] | -2.262 |
| CCC1(c2ccccc2)N=C(N)N(CCCc2ccccc2)C1=O (stereo not drawn) [TCMDC-136547] | 23.07 |
| Cc1cc(-c2cc(-c3ccc(OCCN(C)C)cc3)[nH]c2-c2ccc3c(c2)CCC3=NO)ccn1 [TCMDC-141302] | 25.92 |
| O=S(=O)(Nc1cccc(CCN2CCC(N3CCCCC3)CC2)c1)c1ccccc1C(F)(F)F [TCMDC-134070] | 2.875 |
| COc1cc(CNCCCNc2cc(=O)c3ccccc3[nH]2)c2c(c1)C(C)CN2C(=O)OC(C)(C)C (centres unmarked) [TCMDC-140390] | -23.23 |
| COC(=O)c1ccc(CC(C)NCC(O)c2cccc(C(F)(F)F)c2)cc1C (centres unmarked) [TCMDC-131470] | 8.047 |
| CC(C)CCN1CCC(Oc2ccc(NC(=O)c3ccccc3)cc2Cl)CC1 [TCMDC-133977] | 11.22 |
| Cc1noc(C)c1-c1cccc(CNCc2cccc(-c3ccc(-c4nc5ccccc5[nH]4)s3)c2)c1.O=C(O)C(F)(F)F [TCMDC-133048] | 14.32 |
| CN(C)S(=O)(=O)n1ncc2c3c(N)nc(N)nc3ccc21 [TCMDC-131933] | 29.56 |
